The supplement of paper PMC6089552
Among all 3,200 compounds or so, about 300 (9.4%) showed activity. What follows is part of a selection rich in actives, with near analogues and random picks from the rest.

Tested on: A673/TR/shEF
Assay: cell viability (LOESS-normalised, relative to median of negative controls) (log2 ratio); higher = more viable cells (less compound effect), active = hit call of the paper (over 3 MAD below the median)
Settings: treatment time: 72 h
How it was run: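 A673/TR/shEF Ewing sarcoma cells were plated at 1,500 per well in 384-well plates and cultured with or without doxycycline, added 24 h before compounds, to induce EWS-FLI1 shRNA knockdown. Library compounds at two or more concentrations, alongside DMSO controls, were applied for three days. Cell viability was measured by CellTiter-Glo luminescence on an Envision reader. Readings were LOESS-corrected per plate, divided by the median of negative controls and log2-transformed, and hits were wells lying at least three median absolute deviations from the median of all screened wells.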

[1] = 0.25 µM, library screen: screen1, EWS-FLI1 expression: high (no doxycycline)
[2] = 0.25 µM, library screen: screen1, EWS-FLI1 expression: low (doxycycline-induced shRNA knockdown)
[3] = 2.5 µM, library screen: screen1, EWS-FLI1 expression: high (no doxycycline)
[4] = 2.5 µM, library screen: screen1, EWS-FLI1 expression: low (doxycycline-induced shRNA knockdown)
[5] = 0.025 µM, library screen: screen2, EWS-FLI1 expression: high (no doxycycline)
[6] = 0.025 µM, library screen: screen2, EWS-FLI1 expression: low (doxycycline-induced shRNA knockdown)
[7] = 0.25 µM, library screen: screen2, EWS-FLI1 expression: high (no doxycycline)
[8] = 0.25 µM, library screen: screen2, EWS-FLI1 expression: low (doxycycline-induced shRNA knockdown)
[9] = 2.5 µM, library screen: screen2, EWS-FLI1 expression: high (no doxycycline)
[10] = 2.5 µM, library screen: screen2, EWS-FLI1 expression: low (doxycycline-induced shRNA knockdown)
[11] = 25 µM, library screen: screen2, EWS-FLI1 expression: high (no doxycycline)
[12] = 25 µM, library screen: screen2, EWS-FLI1 expression: low (doxycycline-induced shRNA knockdown)

Measured: cell viability (log2)

CC(=O)C1=C(O)[C@@H]2[C@H]3c4c[nH]c5cccc(c45)C[C@H]3C(C)(C)N2C1=O
inactive: [1] 0.0498 | [2] 0.042 | [3] 0.0855 | [4] 0.00492

COc1cc2c(cc1OC)C(=O)c1ccc(OC)c(OC)c1OCC(=O)C2
inactive: [1] 0.0297 | [2] 0.0329 | [3] 0.104 | [4] 0.0978

COc1ccc2c(c1O)-c1c(OC)c(OC)cc3c1[C@H](C2)N(C)CC3
inactive: [1] -0.01 | [2] -0.0109 | [3] 0.111 | [4] 0.131

COc1cc2c(c(OC)c1OC)-c1ccc(O)c(=O)cc1C(NC(C)=O)CC2 (stereo unspecified)
active: [3] -1.1 | [4] -0.493
inactive: [1] 0.0964 | [2] 0.0193

COc1cc2c(c(OC)c1OC)-c1ccc(OC)c(=O)cc1[C@@H](NC(C)=O)CC2
active: [1] -4.23 | [2] -0.935 | [7] -3.33 | [8] -0.503 | [3] -4.18 | [4] -0.869 | [9] -3.21 | [10] -0.472 | [11] -3.45 | [12] -0.515
inactive: [5] 0.127 | [6] 0.0363

C=C(C)c1cc2cc(C(C)=O)c(O)cc2o1
inactive: [1] 0.113 | [2] 0.098 | [3] 0.0228 | [4] 0.00912

OCC(O)Cc1ccc2c(c1)OCO2 (stereo unspecified)
inactive: [1] 0.0615 | [2] 0.039 | [3] 0.0501 | [4] 0.111

CC1(C)C(=O)[C@@H]2O[C@@H]2[C@@]2(C)C1C[C@@H](O)[C@]1(C)C2CC[C@@]2(C)[C@H](c3ccoc3)OC(=O)C3OC321 (stereo partly specified)
inactive: [1] 0.0599 | [2] 0.093 | [3] 0.0793 | [4] 0.18

CC1(C)C(=O)C=C[C@]2(C)[C@H]3CC[C@@]4(C)[C@H](c5ccoc5)OC(=O)[C@H]5O[C@]54[C@]3(C)[C@H](O)C[C@@H]12
inactive: [1] -0.0265 | [2] 0.039 | [3] 0.0641 | [4] 0.0262

Cc1ccccc1CN1CCN(Cc2ccc(F)cc2)CC1
inactive: [1] 0.0915 | [2] 0.13 | [3] 0.113 | [4] 0.0962

C[C@@H]1CC[C@@]2(OC1)O[C@H]1[C@@H](O)[C@H]3[C@@H]4CC[C@H]5C[C@@H](O[C@@H]6O[C@H](CO)[C@H](O[C@@H]7O[C@H](CO)C(O)[C@H](O[C@@H]8OC[C@@H](O)[C@H](O)[C@H]8O)[C@H]7O[C@@H]7O[C@H](CO)[C@H](O)[C@H](O[C@@H]8O[C@H](CO)[C@@H](O)[C@H](O)[C@H]8O)[C@H]7O)[C@H](O)[C@H]6O)[C@H](O)C[C@]5(C)[C@H]4CC[C@]3(C)[C@H]1[C@@H]2C (stereo partly specified)
inactive: [1] 0.0473 | [2] 0.00355 | [3] 0.099 | [4] 0.184

C[C@H]1CC[C@]2(NC1)O[C@H]1C[C@H]3[C@@H]4CC[C@H]5C[C@@H](O[C@@H]6O[C@H](CO)[C@H](O[C@@H]7O[C@H](CO)[C@@H](O)[C@H](O[C@@H]8OC[C@@H](O)[C@H](O)[C@H]8O)[C@H]7O[C@@H]7O[C@H](CO)[C@@H](O)[C@H](O)[C@H]7O)[C@H](O)[C@H]6O)CC[C@]5(C)[C@H]4CC[C@]3(C)[C@H]1[C@@H]2C
active: [3] -1.17 | [4] -1.98
inactive: [1] 0.0131 | [2] -0.12

C[C@H]1CC[C@]2(NC1)O[C@H]1C[C@H]3[C@@H]4CC[C@H]5C[C@@H](O)CC[C@]5(C)[C@H]4CC[C@]3(C)[C@H]1[C@@H]2C
inactive: [1] 0.0391 | [2] 1.7e-05 | [3] 0.161 | [4] 0.0669

CCNc1nc(Cl)nc(NC(C)C)n1
inactive: [1] 0.143 | [2] 0.0518 | [3] 0.132 | [4] 0.0856

CCC1(C2=NCCN2)Cc2ccccc2O1 (stereo unspecified)
inactive: [7] 0.203 | [8] 0.0265 | [9] 0.184 | [10] 0.0979

CC[C@@]1([C@H]2O[C@H]([C@H]3O[C@@](O)(CO)[C@H](C)C[C@@H]3C)C[C@H]2C)CC[C@H]([C@@]2(C)CC[C@]3(C[C@H](O)[C@@H](C)[C@@H]([C@H](C)[C@H](OC)[C@@H](C)C(=O)O)O3)O2)O1
inactive: [1] -0.0386 | [2] 0.12 | [4] 0.0352
active: [3] -0.325

CO[C@@H]1C[C@@H](C[C@H]2CC[C@H](C)[C@H]([C@@H](C)C(=O)O)O2)O[C@]2(O[C@](C)([C@H]3CC[C@@](C)([C@@H]4O[C@@H]([C@H]5O[C@@](O)(CO)[C@H](C)C[C@@H]5C)C[C@@H]4C)O3)C[C@H]2C)[C@@H]1C
inactive: [1] 0.0701 | [2] 0.147 | [4] -0.0408
active: [3] -0.685

CN1CCc2cc(O)cc3c2C1Cc1ccc(O)c(O)c1-3 (stereo unspecified)
inactive: [7] 0.248 | [8] 0.14 | [9] 0.197 | [10] 0.135

Nc1ccc2c(n1)[nH]c1ccccc12
inactive: [7] 0.156 | [8] 0.0674 | [9] 0.0702 | [10] 0.0934

Nc1ccc(CCN2CCN(c3cccc(C(F)(F)F)c3)CC2)cc1
inactive: [7] 0.0196 | [8] 0.0537 | [9] 0.131 | [10] 0.044

C[C@@H]1C[C@H]2CC(=O)[C@H]3CCCN4CCC[C@H]2[C@]34C1
inactive: [1] 0.103 | [2] 0.0455 | [3] 0.108 | [4] 0.0845

O=P1(N(CCCl)CCCl)NCCCO1 (stereo unspecified)
inactive: [5] 0.105 | [6] 0.0824 | 0.103 µM, library screen: screen3, EWS-FLI1 expression: high (no doxycycline) 0.146 | 0.103 µM, library screen: screen3, EWS-FLI1 expression: low (doxycycline-induced shRNA knockdown) 0.0804 | [1] 0.11 | [2] 0.163 | [7] 0.137 | [8] 0.0863 | 0.308 µM, library screen: screen3, EWS-FLI1 expression: high (no doxycycline) 0.0638 | 0.308 µM, library screen: screen3, EWS-FLI1 expression: low (doxycycline-induced shRNA knockdown) 0.0134 | 0.926 µM, library screen: screen3, EWS-FLI1 expression: high (no doxycycline) 0.0846 | 0.926 µM, library screen: screen3, EWS-FLI1 expression: low (doxycycline-induced shRNA knockdown) 0.061 | [3] 0.228 | [4] 0.17 | [9] 0.122 | [10] 0.0525 | 2.8 µM, library screen: screen3, EWS-FLI1 expression: high (no doxycycline) 0.114 | 2.8 µM, library screen: screen3, EWS-FLI1 expression: low (doxycycline-induced shRNA knockdown) 0.0823 | 8.3 µM, library screen: screen3, EWS-FLI1 expression: high (no doxycycline) 0.0653 | 8.3 µM, library screen: screen3, EWS-FLI1 expression: low (doxycycline-induced shRNA knockdown) 0.1 | [11] 0.0276 | [12] 0.165 | 25 µM, library screen: screen3, EWS-FLI1 expression: high (no doxycycline) 0.071 | 25 µM, library screen: screen3, EWS-FLI1 expression: low (doxycycline-induced shRNA knockdown) 0.141

Cc1c(N)nc([C@H](CC(N)=O)NC[C@H](N)C(N)=O)nc1C(=O)N[C@H](C(=O)N[C@H](C)[C@@H](O)[C@H](C)C(=O)N[C@H](C(=O)NCCc1nc(-c2nc(C(=O)NCCC[S+](C)C)cs2)cs1)[C@@H](C)O)[C@@H](OC1OC(CO)C(O)C(O)C1OC1OC(CO)C(O)C(OC(N)=O)C1O)c1cnc[nH]1 (stereo partly specified)
inactive: [1] 0.091 | [2] 0.105 | [3] 0.125 | [4] 0.052

C[C@]12CC[C@H](O)C[C@H]1CC[C@@H]1[C@@H]2[C@H](O)C[C@]2(C)[C@@H](C3=CC(=O)OC3)CC[C@]12O
active: [3] -0.259 | [4] -0.409
inactive: [1] 0.0899 | [2] -0.0779

C[C@]12CCC3C(CC[C@H]4C[C@H](O)CC[C@]34C)C1CC[C@@H]2O (stereo partly specified)
inactive: [1] 0.158 | [2] 0.216 | [3] 0.201 | [4] 0.106

C[C@]12CC[C@H](O)C[C@@H]1CC[C@@H]1[C@@H]2CC[C@]2(C)C(=O)CC[C@@H]12
inactive: [1] 0.113 | [2] 0.0515 | [3] 0.101 | [4] 0.0566

C[C@]12CC[C@@H](O)C[C@@H]1CC[C@@H]1[C@@H]2CC[C@]2(C)C(=O)CC[C@@H]12
inactive: [1] -0.00242 | [2] -0.00815 | [7] 0.137 | [8] 0.0672 | [3] 0.0414 | [4] 0.0708 | [9] 0.202 | [10] 0.0943

C[C@]12CC[C@H](O)C[C@H]1CC[C@@H]1[C@@H]2C[C@@H](O)[C@]2(C)[C@@H](C3=CC(=O)OC3)CC[C@]12O
active: [3] -0.488 | [4] -0.691
inactive: [1] 0.0425 | [2] -0.036

C[C@]12CC[C@H](O)C[C@@H]1CC[C@@H]1[C@@H]2CC[C@]2(C)[C@@H](O)CC[C@@H]12
inactive: [1] 0.128 | [2] 0.00375 | [3] 0.117 | [4] 0.154

CN1C2C[C@H](OC(=O)[C@H](CO)c3ccccc3)CC1[C@@H](O)C2 (stereo partly specified)
inactive: [1] 0.0376 | [2] 0.0137 | [3] 0.116 | [4] 0.0715

C=C1C2CC[C@@]3(C)[C@H](c4ccoc4)OC(=O)C[C@]13O[C@H]1CC(=O)C(C)(C)[C@H](C(OC(C)=O)C(=O)OC)[C@@]21C (stereo partly specified)
inactive: [1] 0.0428 | [2] 0.0583 | [3] 0.106 | [4] 0.119

CN1C2CCC1CC(OC(c1ccccc1)c1ccccc1N)C2 (stereo unspecified)
inactive: [1] 0.0792 | [2] 0.0013 | [7] 0.13 | [8] 0.107 | [3] 0.094 | [4] -0.0817 | [9] 0.165 | [10] 0.125

C[C@@H]1C(=O)O[C@H]2[C@H]1CC[C@@]1(C)C=CC(=O)[C@@]3(C)O[C@@]213
inactive: [1] -0.0341 | [2] 0.0137 | [3] 0.0354 | [4] 0.0553

COP(N)(=O)SC (stereo unspecified)
inactive: [1] 0.148 | [2] 0.0387 | [3] 0.151 | [4] 0.112

COc1cc(C(O)CN)ccc1O (stereo unspecified)
inactive: [7] 0.137 | [8] 0.137 | [9] 0.0316 | [10] 0.00185
